Outcome and AC50 data for four molecules are collected here from PubChem BioAssay (EPA / NIEHS).

Activity calls are given as the source filed them. The calls were made as follows: active = hit-call score of the fitted dose curve at least 0.9, where 1 is the maximum; inactive = score below 0.9.

Test [1] deals with Transcription factor E2F1 (Homo sapiens) (UniProt Q01094). The experiment in a line: ATG_E2F_CIS: Attagene CIS-FACTORIAL HepG2 Assay for human E2F Transcription Factor 1 (AID 2282935). To be noted: HepG2 Attagene cis-reporter, E2F reporter RNA transcripts; actives raise or lower the signal. In outline: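 Transient MRTU transfection of HepG2; 24 h compound exposure; RNA → oligo(dT) RT → PCR → FAM label → HpaI cut → CE fluorescence. Gain/loss of signal fit against DMSO.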
Transcription factor E2F1 (Homo sapiens), sequence (Q01094 whole entry, looked up): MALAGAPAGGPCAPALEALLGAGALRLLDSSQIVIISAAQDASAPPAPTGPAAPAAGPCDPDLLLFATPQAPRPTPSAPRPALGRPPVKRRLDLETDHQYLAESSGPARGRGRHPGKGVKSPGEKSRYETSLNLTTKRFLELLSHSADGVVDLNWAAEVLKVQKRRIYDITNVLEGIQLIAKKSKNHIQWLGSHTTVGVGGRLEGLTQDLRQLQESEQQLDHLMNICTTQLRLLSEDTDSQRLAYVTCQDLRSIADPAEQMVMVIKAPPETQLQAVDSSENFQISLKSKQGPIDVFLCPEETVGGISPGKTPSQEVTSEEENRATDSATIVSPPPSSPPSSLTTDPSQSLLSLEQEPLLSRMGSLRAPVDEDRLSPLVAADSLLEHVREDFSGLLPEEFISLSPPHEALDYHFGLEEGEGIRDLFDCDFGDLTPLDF

A short description of test [2]: ATG_E_Box_CIS: Attagene CIS-FACTORIAL HepG2 Assay for human Enhancer Box (E-box) (AID 2282936). To be noted: HepG2 E-box cis-reporter transcription, actives raise or lower the signal. In outline:
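Transiently transfected HepG2, endogenous TF-driven reporters, 24 h dosing. Readout: RT-PCR plus capillary electrophoresis of fluorescent reporter fragments. Gain or loss of signal fitted bidirectionally against DMSO baseline.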

Test [3] in a line: ATG_M_61_CIS: Attagene CIS-FACTORIAL HepG2 Assay for M61 Transcription Factor (Internal Marker) (AID 2282937). To be noted: HepG2 Attagene CIS-FACTORIAL M61 internal marker reporter; actives raise or lower the signal. In outline: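 Human liver HepG2, transient MRTU transfection (cis promoter elements), 24 h compound. Total RNA → oligo(dT) RT → PCR → FAM label → HpaI → CE. Internal background marker; bidirectional fitting, DMSO = baseline.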

The nature of test [4]: ATG_EGR_CIS: Attagene CIS-FACTORIAL HepG2 Assay for human Early Growth Response 1 (EGR1) (AID 2282938). To be noted: HepG2 Attagene CIS-FACTORIAL EGR reporter mRNA; actives raise or lower the signal. The procedure, abridged:
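Transient transfection of human HepG2 with multiple cis-regulated reporter units, chemical exposure 24 h, total RNA isolated. Reverse transcription, PCR, fluorescent labelling and capillary electrophoresis quantify reporter transcripts; activity fitted bidirectionally against DMSO.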

Test [5] is described as follows: ATG_M_19_CIS: Attagene CIS-FACTORIAL HepG2 Assay for M19 Transcription Factor (Internal Marker) (AID 2282939). To be noted: HepG2 Attagene CIS-FACTORIAL M19 internal marker reporter; actives raise or lower the signal. In outline: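 HepG2, MRTU transient transfection, 24 h dosing. Total RNA → RT-PCR → 6-FAM primer extension → HpaI digest → CE fluorescence. Bidirectional curve fit, DMSO negative control.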

Test [6] is described as follows: ATG_ERE_CIS: Attagene CIS-FACTORIAL HepG2 Assay for Estrogen Response Element (ERE) (AID 2282940). The following applies: HepG2 ERE cis-reporter, Attagene RNA transcript; actives raise or lower the signal. The procedure, abridged:
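After a 24 h chemical treatment, RNA from reporter-transfected HepG2 cells is reverse-transcribed, PCR-amplified and fluorescently labelled. Fragments separated by capillary electrophoresis give reporter signal; DMSO serves as negative control.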

A short description of test [7]: ATG_Ets_CIS: Attagene CIS-FACTORIAL HepG2 Assay for human Erythroblast Transformation Specific (ETS) (AID 2282941). To be noted: HepG2 ETS cis-reporter transcription, actives raise or lower the signal. In outline:
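RT-PCR/capillary electrophoresis fluorescence read-out of reporter mRNA; HepG2 transient multi-reporter transfection; 24 h compound exposure; gain or loss of signal fitted bidirectionally relative to DMSO.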

Test [8] concerns the target Hepatocyte nuclear factor 3-beta (Homo sapiens) (UniProt Q9Y261). The experiment in a line: ATG_FoxA2_CIS: Attagene CIS-FACTORIAL HepG2 Assay for human Forkhead box A2 (FOXA2) (AID 2282942). The following applies: HepG2 cis-reporter transcription factor activity, 24 h; actives raise or lower the signal. The procedure, abridged: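 Transient MRTU transfection of HepG2 liver cells; 24 h treatment; total RNA → oligo(dT) RT → PCR → FAM primer extension → HpaI cut → CE. Bidirectional fit vs DMSO.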

Test [9] is described as follows: ATG_FoxO_CIS: Attagene CIS-FACTORIAL HepG2 Assay for human Forkhead box O (FoxO) (AID 2282943). The following applies: HepG2 Attagene cis-reporter, FoxO element, mRNA; actives raise or lower the signal. The procedure, abridged: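 HepG2 cells transiently transfected with cis-element-driven reporter units report endogenous FoxO activity. After 24 h chemical exposure, reporter mRNA quantified by RT-PCR, fluorescent labeling, HpaI digestion and capillary electrophoresis; bidirectional fit versus DMSO.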

Test [10] can be described thus: ATG_GATA_CIS: Attagene CIS-FACTORIAL HepG2 Assay for human GATA Binding Protein (AID 2282944). To be noted: HepG2 GATA cis-element reporter, Attagene multiplex mRNA; actives raise or lower the signal. The procedure, abridged:
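Cells: HepG2, transiently transfected with cis-regulated reporter transcription units. Exposure: 24 h. Detection: RT-PCR plus capillary electrophoresis of FAM-labeled fragments. Analysis: bidirectional, DMSO as baseline.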

Test [11] is described as follows: ATG_GLI_CIS: Attagene CIS-FACTORIAL HepG2 Assay for human Zinc Finger Protein GLI1 (AID 2282945). To be noted: HepG2, Attagene cis-factorial reporter mRNA, GLI element; actives raise or lower the signal. The procedure, abridged:
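Transiently transfected HepG2 cells report endogenous transcription factor activity via cis-element-driven reporter units. After 24 h compound exposure, reporter mRNA was measured by RT-PCR with capillary electrophoresis; bidirectional fitting against DMSO baseline.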

Test [12] can be described thus: ATG_GRE_CIS: Attagene CIS-FACTORIAL HepG2 Assay for human Glucocorticoid Response Elements (GRE) (AID 2282947). The following applies: HepG2 GRE cis-reporter, Attagene multiplex mRNA; actives raise or lower the signal. The procedure, abridged: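 Read-out: fluorescent reporter-transcript fragments separated by capillary electrophoresis after RT-PCR. Transiently transfected HepG2 cells carrying cis-element-driven reporter units were dosed for 24 h; gain or loss of signal fitted against DMSO control.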

Test [13] can be described thus: ATG_ISRE_CIS: Attagene CIS-FACTORIAL HepG2 Assay for human Interferon Regulatory Factor 1 (IRF1) binding to an Interferon-Stimulated Response Element (ISRE) (AID 2282948). To be noted: HepG2 ISRE cis-reporter (Attagene), mRNA transcription readout; actives raise or lower the signal. The procedure, abridged: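 Read-out: fluorescent RT-PCR products resolved by capillary electrophoresis, reporting endogenous transcription factor activity via ISRE-driven reporter mRNA in transfected HepG2 cells dosed for 24 h; gain or loss fitted relative to DMSO.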

Test [14] can be described thus: ATG_M_32_CIS: Attagene CIS-FACTORIAL HepG2 Assay for M32 Transcription Factor (Internal Marker) (AID 2282949).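 Also: background control marker of the multiplexed CIS panel rather than a real target.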 The following applies: HepG2 Attagene cis-factorial M32 reporter, mRNA; actives raise or lower the signal. In outline: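 Using DMSO as baseline, bidirectional curve fits were applied to reporter mRNA signals. These came from transiently transfected HepG2 cells exposed for 24 h, with RNA analysed by RT-PCR, FAM primer extension, HpaI digestion and CE.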

Test [15] in a line: ATG_M_06_CIS: Attagene CIS-FACTORIAL HepG2 Assay for M06 Transcription Factor (Internal Marker) (AID 2282950). To be noted: HepG2 Attagene CIS-FACTORIAL M06 internal marker reporter; actives raise or lower the signal. In outline: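 Measured 24 h post-dosing in transiently transfected HepG2 cells, this internal-marker endpoint reports reporter mRNA via RT-PCR with fluorescent primer extension and capillary electrophoresis. DMSO served as negative control and baseline for bidirectional fitting.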

For test [16], the target named is Hypoxia-inducible factor 1-alpha (Homo sapiens) (UniProt Q16665). Briefly: ATG_HIF1a_CIS: Attagene CIS-FACTORIAL HepG2 Assay for human Hypoxia Inducible Factor 1 (HIF1A) (AID 2282951). To be noted: HepG2 Attagene cis-factorial HIF1a reporter transcription; actives raise or lower the signal. In outline: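 Transient MRTU transfection of human HepG2 liver cells, 24 h compound treatment, then total RNA isolation, oligo(dT) reverse transcription, PCR amplification, fluorescent labelling and capillary electrophoresis of reporter fragments. Gain or loss relative to DMSO.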
Hypoxia-inducible factor 1-alpha (Homo sapiens), sequence (Q16665 whole entry, looked up, the tested form may be a part): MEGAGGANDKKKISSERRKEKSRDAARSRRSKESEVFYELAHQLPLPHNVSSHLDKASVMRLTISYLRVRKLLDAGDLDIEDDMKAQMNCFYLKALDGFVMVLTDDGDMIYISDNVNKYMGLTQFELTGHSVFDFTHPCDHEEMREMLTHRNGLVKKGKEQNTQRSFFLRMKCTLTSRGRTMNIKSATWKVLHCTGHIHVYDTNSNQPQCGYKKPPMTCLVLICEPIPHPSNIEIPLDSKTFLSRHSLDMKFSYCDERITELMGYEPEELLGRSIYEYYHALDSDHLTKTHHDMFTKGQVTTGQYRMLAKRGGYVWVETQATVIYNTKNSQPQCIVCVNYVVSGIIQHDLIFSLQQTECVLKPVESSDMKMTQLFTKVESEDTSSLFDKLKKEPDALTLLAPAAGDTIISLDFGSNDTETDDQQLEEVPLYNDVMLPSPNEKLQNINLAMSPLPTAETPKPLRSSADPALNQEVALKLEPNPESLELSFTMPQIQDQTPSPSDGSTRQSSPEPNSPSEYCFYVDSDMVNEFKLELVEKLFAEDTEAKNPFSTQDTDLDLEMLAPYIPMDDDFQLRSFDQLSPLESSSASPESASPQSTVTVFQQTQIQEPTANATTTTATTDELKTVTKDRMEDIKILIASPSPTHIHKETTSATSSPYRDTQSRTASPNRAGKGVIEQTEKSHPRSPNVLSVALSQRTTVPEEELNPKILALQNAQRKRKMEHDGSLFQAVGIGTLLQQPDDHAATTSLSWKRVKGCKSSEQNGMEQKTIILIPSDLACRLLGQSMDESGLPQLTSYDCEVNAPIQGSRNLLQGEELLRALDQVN

For test [17], the target named is Hepatocyte nuclear factor 6 (Homo sapiens) (UniProt Q9UBC0). The experiment in a line: ATG_HNF6_CIS: Attagene CIS-FACTORIAL HepG2 Assay for human Hepatocyte Nuclear Factor 6 (HNF6) (AID 2282952). To be noted: HepG2 Attagene cis-factorial HNF6 reporter transcription; actives raise or lower the signal. In outline: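 Readout: fluorescent reporter-transcript fragments resolved by capillary electrophoresis after RT-PCR, reflecting endogenous factor activity in transfected HepG2. Exposure 24 h. Gain or loss of signal fitted bidirectionally against DMSO.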
Hepatocyte nuclear factor 6 (Homo sapiens), sequence (Q9UBC0 whole entry, looked up, the tested form may be a part): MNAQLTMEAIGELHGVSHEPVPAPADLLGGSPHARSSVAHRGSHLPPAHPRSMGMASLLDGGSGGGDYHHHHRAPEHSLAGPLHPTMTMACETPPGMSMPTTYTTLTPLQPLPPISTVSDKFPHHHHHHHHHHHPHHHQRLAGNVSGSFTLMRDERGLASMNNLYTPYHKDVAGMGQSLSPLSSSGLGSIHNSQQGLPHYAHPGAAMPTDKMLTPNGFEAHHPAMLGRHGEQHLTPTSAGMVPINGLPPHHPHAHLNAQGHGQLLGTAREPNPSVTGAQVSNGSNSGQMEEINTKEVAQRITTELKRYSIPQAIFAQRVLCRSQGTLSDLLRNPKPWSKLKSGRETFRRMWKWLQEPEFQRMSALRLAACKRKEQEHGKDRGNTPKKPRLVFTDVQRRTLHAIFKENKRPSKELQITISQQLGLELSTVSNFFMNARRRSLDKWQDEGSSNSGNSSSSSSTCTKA

Test [18] concerns the target Heat shock factor protein 1 (Homo sapiens) (UniProt Q00613). The experiment in a line: ATG_HSE_CIS: Attagene CIS-FACTORIAL HepG2 Assay for human Heat Shock Transcription Factor 1 (HSE) (AID 2282953). To be noted: HepG2 HSE cis-reporter, Attagene RNA transcription; actives raise or lower the signal. The procedure, abridged:
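Reporter mRNA induction in HepG2 is measured 24 h after dosing, using transiently transfected multiplexed cis-regulated reporter units. Signal comes from capillary electrophoresis of labelled RT-PCR products, with DMSO as negative control.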

A short description of test [19]: ATG_MRE_CIS: Attagene CIS-FACTORIAL HepG2 Assay for human Metal Responsive Element (MRE) (AID 2282954). The following applies: HepG2 MRE cis-reporter transcription, Attagene multiplex; actives raise or lower the signal. The procedure, abridged: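 RT-PCR/capillary electrophoresis readout of reporter mRNA, 24 h post-dosing, in HepG2 cells transfected with multiplexed cis-regulated reporter constructs. Gain or loss of signal fitted bidirectionally against DMSO baseline.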

Test [20] deals with Bile acid receptor (Homo sapiens) (UniProt Q96RI1). The experiment in a line: ATG_IR1_CIS: Attagene CIS-FACTORIAL HepG2 Assay for human Nuclear Receptor Subfamily 1 Group H Member 4 (NR1H4), IR1 submotif (AID 2282946). The following applies: IR1 reporter transcription, actives raise or lower the signal. In outline: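 Fluorescence of capillary-separated, HpaI-digested RT-PCR reporter products gave IR1-element mRNA induction in HepG2 cells 24 h after dosing. Endogenous transcription factors drove the cis-regulated reporters; activity was fitted bidirectionally against DMSO.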
Bile acid receptor (Homo sapiens), sequence (Q96RI1 whole entry, looked up): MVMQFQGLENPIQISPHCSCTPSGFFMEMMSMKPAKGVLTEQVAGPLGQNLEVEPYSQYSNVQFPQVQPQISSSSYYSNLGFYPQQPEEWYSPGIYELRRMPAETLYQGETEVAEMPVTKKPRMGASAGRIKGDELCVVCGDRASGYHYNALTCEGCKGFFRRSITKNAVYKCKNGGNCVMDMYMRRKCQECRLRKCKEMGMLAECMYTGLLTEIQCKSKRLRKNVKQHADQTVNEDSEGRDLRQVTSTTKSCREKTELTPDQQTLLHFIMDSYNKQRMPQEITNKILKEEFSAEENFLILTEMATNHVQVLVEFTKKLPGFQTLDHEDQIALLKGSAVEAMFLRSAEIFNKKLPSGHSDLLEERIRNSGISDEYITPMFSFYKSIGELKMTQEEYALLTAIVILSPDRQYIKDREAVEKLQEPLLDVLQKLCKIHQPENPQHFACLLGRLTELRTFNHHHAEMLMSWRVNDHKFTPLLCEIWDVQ

Heat shock factor protein 1 (Homo sapiens), sequence (Q00613 whole entry, looked up): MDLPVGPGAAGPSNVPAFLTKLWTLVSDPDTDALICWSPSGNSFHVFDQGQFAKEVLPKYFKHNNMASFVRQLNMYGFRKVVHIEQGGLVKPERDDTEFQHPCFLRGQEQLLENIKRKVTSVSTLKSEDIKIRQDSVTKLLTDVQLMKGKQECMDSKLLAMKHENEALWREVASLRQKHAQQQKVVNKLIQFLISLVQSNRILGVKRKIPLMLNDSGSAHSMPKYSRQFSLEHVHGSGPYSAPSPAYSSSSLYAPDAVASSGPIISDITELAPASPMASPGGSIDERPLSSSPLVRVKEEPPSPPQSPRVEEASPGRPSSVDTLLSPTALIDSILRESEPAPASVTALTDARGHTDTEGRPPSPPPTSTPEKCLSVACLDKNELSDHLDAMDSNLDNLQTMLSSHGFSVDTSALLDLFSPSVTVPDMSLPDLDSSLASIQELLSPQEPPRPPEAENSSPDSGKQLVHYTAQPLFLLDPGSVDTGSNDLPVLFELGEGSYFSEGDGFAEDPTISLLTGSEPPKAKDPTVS
Hepatocyte nuclear factor 3-beta (Homo sapiens), sequence (Q9Y261 whole entry, looked up): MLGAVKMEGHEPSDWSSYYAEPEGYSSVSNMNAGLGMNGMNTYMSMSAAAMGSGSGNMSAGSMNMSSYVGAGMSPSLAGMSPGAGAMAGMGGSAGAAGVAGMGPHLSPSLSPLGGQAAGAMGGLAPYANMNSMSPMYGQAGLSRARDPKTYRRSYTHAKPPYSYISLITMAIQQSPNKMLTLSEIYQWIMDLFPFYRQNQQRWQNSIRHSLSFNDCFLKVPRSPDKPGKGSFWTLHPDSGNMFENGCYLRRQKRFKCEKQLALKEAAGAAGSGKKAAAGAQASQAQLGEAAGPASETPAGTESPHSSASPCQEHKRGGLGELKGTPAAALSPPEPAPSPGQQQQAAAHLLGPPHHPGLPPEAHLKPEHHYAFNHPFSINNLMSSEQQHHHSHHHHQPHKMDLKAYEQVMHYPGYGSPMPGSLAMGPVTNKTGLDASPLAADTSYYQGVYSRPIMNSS

As for `CC(C)CO`, the molecule was classed as inactive in [1], in test [2], in test [3], in test [4], in test [5] and in test [6]. For the same molecule, the result in test [7], in [8], in test [9], in test [10], in test [11] and in test [12] was inactive. Moreover, the outcome in test [13], in test [14], in [15], in test [16], in test [17] and in test [18] was inactive. In addition, in [19], the call was inactive.

As for `CC1CCC(C(C)(C)S)C(=O)C1` (centres undefined), the molecule was classed as inactive in test [1], in test [2], in test [3], in test [4], in test [5] and in [6]. Besides, the result in test [7], in [8], in test [9], in test [10], in [11] and in test [20] was inactive. The outcome in test [13], in [14], in [15], in test [17], in test [18] and in [19] was inactive.

With `CC(C)=NNC(N)=S`, the molecule was classed as inactive in test [1], in test [2], in [3], in [4], in test [5] and in [6]. For the same molecule, the result in test [7], in test [8], in test [9], in test [10], in test [11] and in test [20] was inactive. Further, the molecule was classed as inactive in test [13], in test [14], in [15], in test [17] and in test [19]. Moreover, in test [16], the AC50 (commonly the midpoint of the concentration-response curve, whichever way the signal moves) is 9.14 µM (active).

As to `O=S(=O)(O)c1ccc(Nc2nc(Nc3ccc(C=Cc4ccc(Nc5nc(Nc6ccc(S(=O)(=O)O)cc6)nc(N(CCO)CCO)n5)cc4S(=O)(=O)O)c(S(=O)(=O)O)c3)nc(N(CCO)CCO)n2)cc1`, the outcome in test [1], in test [2], in test [3], in test [4], in [5] and in [6] was inactive. The molecule was classed as inactive in test [7], in test [8], in test [9], in test [10], in [11] and in test [20]. Also, the outcome in test [13], in test [14], in test [15], in test [16], in [17] and in test [18] was inactive. For the same molecule, the outcome in test [19] was inactive.
